According to PubChem BioAssay (EPA / NIEHS):
Several values for one entry are separate records, joined by “and”; a condition that tells them apart may be missing. Equal entries are not always repeated. Where a structure was tested more than once in an assay, its records may differ in their call. Activity calls are given as the source filed them. How the source made its calls: active means hit-call score of the fitted dose curve at least 0.9, where 1 is the maximum; inactive means score below 0.9.

Experiment: IUF_NPC2b_neuronal_migration_120hr: Leibniz Research Institute for Environmental Medicine (IUF) 120-hour Neural Progenitor Cell Migration Assay for Neuron Migration (NPC2b) (AID 2284300)
Experimental: IUF_NPC2-5 is a cell-based, multiplexed assay that uses hNPC, a human primary neural progenitor cells, with measurements taken at 72 or 120 hours after chemical dosing in a 96-well plate. Human neural progenitor cells (hNPC) are generated from human fetal brain cortex at gestational week (GW) 16-19. In the neural progenitor cell migration and differentiation assay (NPC2-5), hNPCs grown as spheres are plated on an extracellular matrix and migrate and differentiate out of the sphere core. The processes radial glia migration, neuronal and oligodendrocyte migration as well as neuronal differentiation, neuronal morphology and oligodendrocyte differentiation are studied using automated phase contrast imaging and automated fluorescence imaging in combination with high content image analysis. In parallel, the cell viability is assessed using an alamar blue viability assay and the cytotoxicity using a lactate dehydrogenase dependent membrane integrity assay.IUF_NPC2b_neuronal_migration_120hr is one of 12 assay components measured from the IUF_NPC2-5 assay. Neuronal migration distance at 120 hr is the mean distance of all neurons from the edge of the sphere core to each individual neuron (see IUF_NPC3_neuronal_differentiation_120hr). Neuronal migration is normalized to radial glia migration distance at 120 hr.Data from the IUF_NPC2b_neuronal_migration_120hr component was analyzed at the endpoint IUF_NPC2b_neuronal_migration_120hr in the positive analysis fitting direction relative to DMSO as the negative control and baseline of activity. Using a type of migration reporter, gain or loss-of-signal activity can be used to understand developmental effects.
Culture protocol: After the cell expansion period the cells are cultured for up to four weeks in which they are passaged every week as described in 3.6. Between one to three days after passaging spheres at a size of 0.3 mm are picked for the test method. For the assessment of neural progenitor cell migration and differentiation, the spheres are plated on poly-D-lysine/laminin coated 96-well flat bottom plates in differentiation medium (N2) to initiate migration and differentiation. Thereby one 0.3 mm big sphere is plated in the middle of a well. The differentiation medium consists of DMEM and Ham's F12 at a ratio of 3 to 1 supplemented with 1% N2 and 1% penicillin and streptomycin. Within 5 days NPCs radially migrate out of the sphere core and differentiate into radial glia cells (nestin positive), neurons (TUBB3 positive), oligodendrocytes (O4 positive) and astrocytes (GFAP positive). Cultivation during the test method is performed at 37C and 5% CO2 at a ph of 7.2-7.6.Exposure: 0.3 mm big hNPC are plated in the already prepared test conditions. Exposure starts at day 0 of differentiation and is continued over five days of differentiation until the experiment is terminated. Cells are fed with fresh medium at day 3 of differentiation. Therefore, half of the test condition solution (e.g. solvent control or compound dilution) is replaced by freshly prepared test condition solution.Test Method: Migration distance and cytotoxicity is determined after 72 hours based on brightfield images of each well. The assay is terminated by the assessment of cell viability and cytotoxicity as well as cell fixation after 120 h. Immunocytochemistry is performed for Hoechst positive nuclei, TUBB3 positive neurons and O4 positive oligodendrocytes. On the ICC images, migration after 120 hours, neuronal and oligodendrocyte number, neuronal morphology and neuron/oligodendrocyte specific migration is assessed. immunocytochemical staining (ICC) generates an image for each sphere. The plates are scanned using an automated high content imaging device and all nuclei and their positions are determined automatically based on their intensity and size. Images are imported to the Omnisphero software to run the image analysis that measures the following endpoints. […]

Compound | outcome | AC50
CCOP(=S)(Oc1cnc(C(C)(C)C)nc1)OC(C)C (stereo not given) | inactive | 
CCOC(=O)CC(SP(=O)(OC)OC)C(=O)OCC (stereo not given) | inactive | 
CCOP(=S)(OCC)SCCSCC | inactive | 
C[N+]1(C)CCCCC1 | inactive | 
CCOP(=O)(NC(C)C)Oc1ccc(SC)c(C)c1 (stereo not given) | inactive | 
COP(=O)(OC)C(O)C(Cl)(Cl)Cl (stereo not given) | inactive | 
CC1=NNC(=O)N(/N=C/c2cccnc2)C1 | inactive | 
S=C1NCCN1 | inactive | 
CN1COCN(Cc2cnc(Cl)s2)C1=N[N+](=O)[O-] | inactive | 
CCOP(=S)(OCC)Oc1cc(C)nc(C(C)C)n1 | inactive | 
CCCCSP(=O)(SCCCC)SCCCC | inactive | 
COP(=O)(NC(C)=O)SC (stereo not given) | inactive | 
C=C(C)[C@H]1Cc2c(ccc3c2O[C@@H]2COc4cc(OC)c(OC)cc4[C@@H]2C3=O)O1 | inactive | 9.58 nM (active)
CON=C(C(=O)OC)c1ccccc1CON=C(C)c1cccc(C(F)(F)F)c1 | inactive | 
CC[C@H](C)[C@H]1O[C@]2(C=C[C@@H]1C)C[C@@H]1C[C@@H](C/C=C(\C)[C@@H](O[C@H]3C[C@H](OC)[C@@H](O[C@H]4C[C@H](OC)[C@@H](NC)[C@H](C)O4)[C@H](C)O3)[C@@H](C)/C=C/C=C3\CO[C@@H]4[C@H](O)C(C)=C[C@@H](C(=O)O1)[C@]34O)O2 |  | 1.07 µM (active) and 3.32 µM (active)
CC(C)N(C(=O)SCC(Cl)=C(Cl)Cl)C(C)C | inactive | 
CSC1=N[C@@](C)(c2ccccc2)C(=O)N1Nc1ccccc1 | inactive | 
CC(=NC#N)N(C)Cc1ccc(Cl)nc1 | inactive | 
CCOP(=O)(OCC)Oc1cc(C)nc(C(C)C)n1 | inactive | 
CCCSP(=O)(OCC)SCCC | inactive | 
CCOP(=S)(OCC)OC(Cl)C(Cl)(Cl)Cl (stereo not given) | inactive | 
CN(C)[C@@H]1C(=O)C(C(N)=O)=C(O)[C@@]2(O)C(=O)C3=C(O)c4c(O)cccc4[C@@](C)(O)[C@H]3[C@H](O)[C@@H]12 |  | 38700 nM (active)
O=[N+]([O-])c1cc(C(F)(F)F)c(Cl)c([N+](=O)[O-])c1Nc1ncc(C(F)(F)F)cc1Cl |  | 796 nM (active)
COP(=O)(OC)OC(Br)C(Cl)(Cl)Br (stereo not given) |  | 38100 nM (active)
